This is an account of results in ChEMBL document CHEMBL3988442, “University of Dundee, Small-Polar-MMV Screening Library” (2021).

Experiment [1] concerns the target T1, Aspartate--tRNA(Asp/Asn) ligase (Mycobacterium tuberculosis (strain ATCC 25618 / H37Rv)) (UniProt P9WFW3). Note: in the data most compounds retested in dose-response had high values.
T1 sequence (whole entry): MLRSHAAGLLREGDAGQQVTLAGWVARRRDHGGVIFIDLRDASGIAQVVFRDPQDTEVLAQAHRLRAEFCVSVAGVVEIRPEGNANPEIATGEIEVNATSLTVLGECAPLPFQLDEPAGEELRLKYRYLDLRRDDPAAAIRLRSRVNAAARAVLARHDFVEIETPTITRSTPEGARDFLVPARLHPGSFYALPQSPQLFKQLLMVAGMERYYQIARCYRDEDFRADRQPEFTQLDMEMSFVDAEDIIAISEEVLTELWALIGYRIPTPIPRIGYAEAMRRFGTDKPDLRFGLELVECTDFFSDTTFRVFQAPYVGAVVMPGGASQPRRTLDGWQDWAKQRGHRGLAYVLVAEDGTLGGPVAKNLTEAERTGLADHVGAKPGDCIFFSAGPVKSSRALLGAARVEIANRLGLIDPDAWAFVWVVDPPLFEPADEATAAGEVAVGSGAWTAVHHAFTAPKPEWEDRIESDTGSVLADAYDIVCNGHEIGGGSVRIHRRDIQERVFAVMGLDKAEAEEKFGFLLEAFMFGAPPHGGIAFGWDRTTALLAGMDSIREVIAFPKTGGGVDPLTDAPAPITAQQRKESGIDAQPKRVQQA
Kind of experiment: Assay for Asp RNA synthetase-1 from Mycobacterium tuberculosis. The experiment is classed as functional. Details: scale not given: direction of the effect not stated beside the values. To be noted: 30 µM.

In experiment [2] the target is Shiga toxin 2 (Escherichia coli O157:H7) (UniProt P09385+P09386). The experiment in a line: E. coli 0.157:H7 Shiga Toxin SOP - stx2 screening assay. The experiment is classed as functional. Further details: scale not given: direction of the effect not stated beside the values. To be noted: 30 µM.

Molecules are shown by their SMILES.

In the case of `Cc1nc(CC(=O)N2CCC[C@H]2c2nc(C(C)C)no2)cs1`, the Percent Effect is -2.23% in experiment [1] and 4.58% in experiment [2].
In the same order, the values of `CCCN(CC(=O)NC)C(=O)c1ccc(-c2ccsc2)nc1C` are -3.29% and -2.59%.
In the same order, the values of `CN(C(=O)c1cc(Cl)c[nH]1)C1CCN(c2ccccn2)CC1` are -6.49% and 1.72%.
With `COc1ccc(NC(C)C(=O)N2CCN(c3ncccn3)CC2)cn1` (stereo unspecified), the Percent Effect in experiment [1] is -4.63%; in experiment [2] it was 5.46%.
In the same order, the values of `COc1ccc(NC(=O)CNc2cccc3c2CCCC3)c(OC)c1` are 1% and -28.6%.
The matching figures for `Cn1ccc(CN2CCC(OCCc3ccccc3)CC2)cc1=O`: 2.67% and 8.32%.
As for `O=C(CCCc1cn[nH]c1)N1C[C@@H](CN2CCOCC2)[C@@H](CO)C1`, the Percent Effect was 4.17% in experiment [1] and -29.7% in experiment [2].
In the same order, the values of `Cc1noc([C@H]2C[C@@H]3CCN(C(=O)N(C)C)C[C@H]3O2)n1` are 3.32% and -1.56%.
In the same order, the values of `O=C(CC1CC1)N1CC[C@H]2[C@@H]1CCC(=O)N2c1cccnc1` are -4.48% and -0.916%.
As for `CC(=O)N1CCN(S(=O)(=O)c2ccc(C)c(F)c2)CC1`, the Percent Effect in experiment [1] is -1.95%; in experiment [2], -12.2%.
Turning to `CC(C)c1noc(CN(Cc2ccccc2F)C2CC2)n1`, the results for the Percent Effect in experiment [1] and in experiment [2] were 12.6% and -59.6%, respectively.
In the same order, the values of `Cn1cnnc1C1CCN(C(=O)CCCOc2ccccc2F)CC1` are 0.819% and -1.48%.
`O=C(NCCNc1cnccn1)N1CCN(Cc2cccnc2)CC1`: the results for the Percent Effect in experiment [1] and in experiment [2] were -4.35% and -68.8%, respectively.
In the same order, the values of `Cc1cc(C(=O)NCc2ccnc(N(C)C)c2)c(C)o1` are 5.55% and -9.84%.
The matching figures for `CC(O)CN1CCN(C(=O)c2ccc(Br)o2)CC1` (stereo unspecified): -2.21% and 22.8%.
With `CC(C)n1cc(S(=O)(=O)N2CCCCC2)cn1`, the Percent Effect in experiment [1] is -0.668%; in experiment [2] it was -17.6%.
In the same order, the values of `CC(C)[C@H](NC(=O)NC1CCS(=O)(=O)C1)C(=O)NCc1cccnc1` (stereo partly specified) are -2.09% and -28.7%.
`O=C(Nc1cnn(CCN2CCOCC2)c1)c1cc(F)ccc1F`: the Percent Effect in experiment [1] worked out at 0.211%; in experiment [2], 21.3%.
